From PubChem BioAssay AID540333 (Southern Research Specialized Biocontainment Screening …, 2011)
Out of some 10,000 compounds screened, about 320 (3.2%) were called active. Cut-off read from the data, not from the text of the source: active = CPE inhibition mostly above about 9.1% (no sharp cut-off); inactive = mostly below about 7.2%. The list comes from a sample in which actives are over-represented; it also holds similar structures and randomly drawn compounds.

Experiment: Dengue virus cytopathic effect inhibitors, cell-based, CPE readout, HTS (AID 540333)
Details: Dengue virus CPE inhibition in host cells, at 20 µM; hits give high values

SMILES	CPE inhibition
CON1C(=O)C(=O)N(OC)C2CCCCCC21 (stereo not drawn)	0.76% (inactive)
CCc1ccc(-c2nc(NC(=O)c3ccc(OCC(=O)Nc4ccc(F)cc4)c(OC)c3)sc2C)cc1	0.375% (inactive)
O=C(N/N=C\c1ccc(-c2ccccc2[N+](=O)[O-])o1)C1COc2ccccc2O1 (stereo not drawn)	0.26% (inactive)
COc1ccc(/C=N/N2CCN(C3c4ccccc4-c4ccccc43)CC2)cc1OC	0.5% (inactive)
O=C(COC(=O)CNS(=O)(=O)c1ccc2ccccc2c1)Nc1ccccc1Sc1ccccc1	inactive
CCOc1cc2c3c(c1)C1(C(=O)N3C(C)(C)CC2C)C(C#N)=C(N)N2C(=C1C#N)Nc1ccccc12 (stereo not drawn)	2.12% (inactive)
CN(c1cccc(NC(=O)CN(c2cccc(Cl)c2)S(=O)(=O)c2ccc(Cl)cc2)c1)S(C)(=O)=O	11.8% (active)
O=C(NCCc1ccccc1)C(=O)Nc1nccs1	0.515% (inactive)
O=C(NCc1ccccc1)C1=C[C@@H](C2CCCCC2)C[C@@H](OCCCCO)O1	2.12% (inactive)
Cc1ccc(-n2c(SCC(=O)NCCN3C(=O)CSC3=O)nnc2-c2cccc(C)c2)cc1	0.355% (inactive)
O=C(CNc1cc(S(=O)(=O)N2CCCC2)ccc1OCC(F)(F)F)Nc1cccc(C(F)(F)F)c1	15.3% (active)
CC(=O)c1ccc(N2Cc3ccccc3/C2=N\C(=O)Nc2ccccc2)cc1	1.88% (inactive)
Cc1ccc(-n2c(SCC(=O)N3c4ccccc4Sc4ccccc43)nnc2-c2ccncc2)cc1	13.2% (active)
Cc1ccc(N2C(=O)[C@@H]3C(C(=O)C(c4ccccc4)c4ccccc4)=NN[C@@H]3C2=O)cc1	0.425% (inactive)
COc1cccc(/C=C(/C#N)c2ccc(F)cc2)c1OCc1cccc(C(=O)O)c1	inactive
NS(=O)(=O)c1ccc(NC(=S)N2CCN(c3cccc(Cl)c3)CC2)cc1	1.62% (inactive)
COCCNC(=S)N1CCc2cc(OC)c(OC)cc2C1COc1ccc(C(C)C)cc1 (stereo not drawn)	15.5% (active)
O=C(CSc1cccc[n+]1[O-])Nc1cc(S(=O)(=O)N2CCOCC2)ccc1Cl	inactive
Cc1ccccc1CSCC(=O)Nc1ccccc1-c1ccccc1	2.64% (inactive)
COc1cc(/C=N/NC(=O)C2COc3ccccc3O2)cc(OC)c1OC (stereo not drawn)	inactive
COC(=O)c1cnn(-c2nc(OC)cc(OC)n2)c1C	0.205% (inactive)
COCCCNC(=O)c1cccc2c(=O)c(C)c(-c3ccccc3)oc12	0.515% (inactive)
CCCCNC(=O)c1cccc2c(=O)c(C)c(-c3ccccc3)oc12	inactive
